Results on ten sequences are retold here after paper PMC11006913.

Assay in all cases: PBM; 200 nM protein, PBS
What all share (conditions): dsDNA, one strand shown

Assay [1] deals with HOXC9 (Homo sapiens, UniProt P31274 178-260, K195R).
Assay [2] concerns the target HOXA7 (Homo sapiens, UniProt P31268 116-202).
The target in assay [3] is HOXC9 (Homo sapiens, UniProt P31274 178-260).
Assay [4] concerns the target HOXC9 (Homo sapiens, UniProt P31274 178-260, R193K).
The target of assay [5] is HOXC9 (Homo sapiens, UniProt P31274 178-260, R222W).
HOXC9 (Homo sapiens, UniProt P31274 178-260, R222W), sequence (P31274 178-260 R222W): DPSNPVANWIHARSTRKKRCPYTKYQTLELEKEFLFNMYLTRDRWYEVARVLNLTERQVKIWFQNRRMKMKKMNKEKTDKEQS
Assay [6] addresses HOXA7 (Homo sapiens, UniProt P31268 116-202, W177C).
Assay [7] has as its target NKX3-2 (Homo sapiens, UniProt P78367 192-278, P234S).
Assay [8] has as its target NKX3-2 (Homo sapiens, UniProt P78367 192-278).
Assay [9] concerns the target HOXC10 (Homo sapiens, UniProt Q9NYD6 254-340).
Assay [10] addresses T1, PAX4 (Homo sapiens, UniProt O43316 9-242, R200K).
T1 sequence: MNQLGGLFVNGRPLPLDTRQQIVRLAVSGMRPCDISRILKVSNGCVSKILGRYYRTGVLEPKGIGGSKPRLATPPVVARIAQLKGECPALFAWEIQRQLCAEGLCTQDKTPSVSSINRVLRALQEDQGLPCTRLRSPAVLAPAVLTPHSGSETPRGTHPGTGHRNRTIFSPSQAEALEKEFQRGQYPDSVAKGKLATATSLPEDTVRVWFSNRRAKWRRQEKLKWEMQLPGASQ

In assay [11] the target is T2, PAX4 (Homo sapiens, UniProt O43316 9-242).
T2 sequence: T1 sequence with K192R

Assay [12] concerns the target ALX3 (Homo sapiens, UniProt O95076 139-225, N203Q).
Assay [13] has as its target T3, PAX4 (Homo sapiens, UniProt O43316 9-242, R200Q).
T3 sequence: T1 sequence with K192Q

For assay [14], the target named is T4, PAX4 (Homo sapiens, UniProt O43316 9-242, F177V).
T4 sequence: T1 sequence with F169V, K192R

Assay [15] has as its target HOXC10 (Homo sapiens, UniProt Q9NYD6 254-340, K271E).
The target in assay [16] is ALX3 (Homo sapiens, UniProt O95076 139-225).
ALX3 (Homo sapiens, UniProt O95076 139-225), sequence (O95076 139-225): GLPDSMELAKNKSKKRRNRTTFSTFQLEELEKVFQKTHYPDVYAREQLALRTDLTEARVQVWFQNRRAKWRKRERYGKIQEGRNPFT
Assay [17] deals with T5, PAX4 (Homo sapiens, UniProt O43316 9-242, F177Y).
T5 sequence: T1 sequence with F169Y, K192R

Assay [18] has as its target ALX3 (Homo sapiens, UniProt O95076 139-225, L168Q).
For assay [19], the target named is ALX3 (Homo sapiens, UniProt O95076 139-225, L168V).
ALX3 (Homo sapiens, UniProt O95076 139-225, L168V), sequence (O95076 139-225 L168V): as the sequence (O95076 139-225) above, with L30V counted along it
Assay [20] addresses T6, PAX4 (Homo sapiens, UniProt O43316 9-242, R227W).
T6 sequence: T1 sequence with K192R, R219W

Assay [21] addresses ALX3 (Homo sapiens, UniProt O95076 139-225, N203S).
Assay [22] has as its target HOXA4 (Homo sapiens, UniProt Q00056 201-287, W262R).
For assay [23], the target named is HOXA4 (Homo sapiens, UniProt Q00056 201-287).
HOXA4 (Homo sapiens, UniProt Q00056 201-287), sequence (Q00056 201-287): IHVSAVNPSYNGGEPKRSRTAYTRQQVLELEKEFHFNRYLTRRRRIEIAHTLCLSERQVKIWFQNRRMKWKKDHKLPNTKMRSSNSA
The target in assay [24] is HOXA4 (Homo sapiens, UniProt Q00056 201-287, W262F).
HOXA4 (Homo sapiens, UniProt Q00056 201-287, W262F), sequence (Q00056 201-287 W262F): as the sequence (Q00056 201-287) above, with W62F counted along it
The target of assay [25] is VAX1 (Homo sapiens, UniProt Q5SQQ9 86-172).
VAX1 (Homo sapiens, UniProt Q5SQQ9 86-172), sequence (Q5SQQ9 86-172): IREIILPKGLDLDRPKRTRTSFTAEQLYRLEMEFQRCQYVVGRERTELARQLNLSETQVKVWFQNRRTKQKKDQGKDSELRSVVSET
For assay [26], the target named is VAX1 (Homo sapiens, UniProt Q5SQQ9 86-172, T142I).
VAX1 (Homo sapiens, UniProt Q5SQQ9 86-172, T142I), sequence (Q5SQQ9 86-172 T142I): as the sequence (Q5SQQ9 86-172) above, with T57I counted along it
Assay [27] deals with VAX1 (Homo sapiens, UniProt Q5SQQ9 86-172, K157R).
VAX1 (Homo sapiens, UniProt Q5SQQ9 86-172, K157R), sequence (Q5SQQ9 86-172 K157R): as the sequence (Q5SQQ9 86-172) above, with K72R counted along it
In assay [28] the target is ALX4 (Homo sapiens, UniProt Q9H161 200-286).
ALX4 (Homo sapiens, UniProt Q9H161 200-286), sequence (Q9H161 200-286): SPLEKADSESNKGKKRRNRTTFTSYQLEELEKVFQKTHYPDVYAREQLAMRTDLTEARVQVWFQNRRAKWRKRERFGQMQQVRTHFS
Assay [29] has as its target ALX4 (Homo sapiens, UniProt Q9H161 200-286, Q225E).
Assay [30] has as its target MSX2 (Homo sapiens, UniProt P35548 130-214, R199I).
Assay [31] deals with MSX2 (Homo sapiens, UniProt P35548 130-214).
MSX2 (Homo sapiens, UniProt P35548 130-214), sequence (P35548 130-214): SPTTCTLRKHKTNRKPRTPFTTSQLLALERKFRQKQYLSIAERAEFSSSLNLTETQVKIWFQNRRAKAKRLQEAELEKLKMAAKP
Assay [32] addresses MSX2 (Homo sapiens, UniProt P35548 130-214, F161Y).

Where a chain is given by its changes, count along the chain named.

HOXC9 (Homo sapiens, UniProt P31274 178-260), sequence (P31274 178-260): as the sequence (P31274 178-260 R222W) above, with W45R counted along it
HOXC9 (Homo sapiens, UniProt P31274 178-260, K195R), sequence (P31274 178-260 K195R): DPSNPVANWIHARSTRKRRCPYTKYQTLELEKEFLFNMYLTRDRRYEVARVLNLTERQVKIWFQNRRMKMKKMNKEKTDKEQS
HOXC9 (Homo sapiens, UniProt P31274 178-260, R193K), sequence (P31274 178-260 R193K): as the sequence (P31274 178-260 R222W) above, with R16K, W45R counted along it
HOXA4 (Homo sapiens, UniProt Q00056 201-287, W262R), sequence (Q00056 201-287 W262R): as the sequence (Q00056 201-287) above, with W62R counted along it
ALX3 (Homo sapiens, UniProt O95076 139-225, N203S), sequence (O95076 139-225 N203S): as the sequence (O95076 139-225) above, with N65S counted along it
HOXA7 (Homo sapiens, UniProt P31268 116-202, W177C), sequence (P31268 116-202 W177C): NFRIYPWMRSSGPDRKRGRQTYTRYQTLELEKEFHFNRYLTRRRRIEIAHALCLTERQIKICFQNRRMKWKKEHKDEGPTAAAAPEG
ALX3 (Homo sapiens, UniProt O95076 139-225, L168Q), sequence (O95076 139-225 L168Q): as the sequence (O95076 139-225) above, with L30Q counted along it
HOXA7 (Homo sapiens, UniProt P31268 116-202), sequence (P31268 116-202): as the sequence (P31268 116-202 W177C) above, with C62W counted along it
ALX3 (Homo sapiens, UniProt O95076 139-225, N203Q), sequence (O95076 139-225 N203Q): as the sequence (O95076 139-225) above, with N65Q counted along it
MSX2 (Homo sapiens, UniProt P35548 130-214, R199I), sequence (P35548 130-214 R199I): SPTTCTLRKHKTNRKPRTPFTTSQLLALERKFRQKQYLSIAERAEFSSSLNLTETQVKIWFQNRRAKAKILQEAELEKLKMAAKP
HOXC10 (Homo sapiens, UniProt Q9NYD6 254-340), sequence (Q9NYD6 254-340): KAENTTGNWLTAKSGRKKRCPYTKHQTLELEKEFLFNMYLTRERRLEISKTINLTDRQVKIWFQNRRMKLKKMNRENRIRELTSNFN
MSX2 (Homo sapiens, UniProt P35548 130-214, F161Y), sequence (P35548 130-214 F161Y): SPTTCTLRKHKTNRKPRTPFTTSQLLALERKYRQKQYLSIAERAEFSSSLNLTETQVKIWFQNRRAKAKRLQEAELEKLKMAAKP
ALX4 (Homo sapiens, UniProt Q9H161 200-286, Q225E), sequence (Q9H161 200-286 Q225E): as the sequence (Q9H161 200-286) above, with Q26E counted along it
HOXC10 (Homo sapiens, UniProt Q9NYD6 254-340, K271E), sequence (Q9NYD6 254-340 K271E): as the sequence (Q9NYD6 254-340) above, with K18E counted along it
NKX3-2 (Homo sapiens, UniProt P78367 192-278), sequence (P78367 192-278): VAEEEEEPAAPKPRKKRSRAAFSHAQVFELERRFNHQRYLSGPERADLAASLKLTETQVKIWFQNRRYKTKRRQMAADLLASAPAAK
NKX3-2 (Homo sapiens, UniProt P78367 192-278, P234S), sequence (P78367 192-278 P234S): as the sequence (P78367 192-278) above, with P43S counted along it

As to CAAGCTCG, the binding signal is 9.46 upbm affinity estimate (log intensity, higher = more binding, comparable within an allelic series) in [1]; 8.21 upbm affinity estimate (log intensity, higher = more binding, comparable within an allelic series) in assay [2]; 9.49 upbm affinity estimate (log intensity, higher = more binding, comparable within an allelic series) in [3]; 9.44 upbm affinity estimate (log intensity, higher = more binding, comparable within an allelic series) in assay [4]; 9.62 upbm affinity estimate (log intensity, higher = more binding, comparable within an allelic series) in [5]; 8.29 upbm affinity estimate (log intensity, higher = more binding, comparable within an allelic series) in [6]. Besides, the binding signal in assay [7] is 10.3 upbm affinity estimate (log intensity, higher = more binding, comparable within an allelic series); in assay [8], 10.3 upbm affinity estimate (log intensity, higher = more binding, comparable within an allelic series).

On to CAGCCTTC, for which the binding signal in assay [1] is 9.4 upbm affinity estimate (log intensity, higher = more binding, comparable within an allelic series); in [9] it was 9.83 upbm affinity estimate (log intensity, higher = more binding, comparable within an allelic series); in assay [10], 9.16 upbm affinity estimate (log intensity, higher = more binding, comparable within an allelic series); in assay [11], 9.3 upbm affinity estimate (log intensity, higher = more binding, comparable within an allelic series); in assay [3] it was 9.46 upbm affinity estimate (log intensity, higher = more binding, comparable within an allelic series); in assay [12], 7.71 upbm affinity estimate (log intensity, higher = more binding, comparable within an allelic series). Besides, the binding signal in [13] was 9.32 upbm affinity estimate (log intensity, higher = more binding, comparable within an allelic series); in assay [4] it was 9.41 upbm affinity estimate (log intensity, higher = more binding, comparable within an allelic series); in assay [14], 9.05 upbm affinity estimate (log intensity, higher = more binding, comparable within an allelic series); in assay [15] it was 9.85 upbm affinity estimate (log intensity, higher = more binding, comparable within an allelic series); in assay [16], 7.49 upbm affinity estimate (log intensity, higher = more binding, comparable within an allelic series); in assay [17], 9.15 upbm affinity estimate (log intensity, higher = more binding, comparable within an allelic series). Also, the binding signal in assay [18] was 7.82 upbm affinity estimate (log intensity, higher = more binding, comparable within an allelic series); in [5], 9.69 upbm affinity estimate (log intensity, higher = more binding, comparable within an allelic series); in assay [19] it was 7.71 upbm affinity estimate (log intensity, higher = more binding, comparable within an allelic series); in [20], 9.26 upbm affinity estimate (log intensity, higher = more binding, comparable within an allelic series); in assay [21], 7.68 upbm affinity estimate (log intensity, higher = more binding, comparable within an allelic series).

AATAGGTG: the binding signal in assay [22] was 10.3 upbm affinity estimate (log intensity, higher = more binding, comparable within an allelic series); in assay [23] it was 11.3 upbm affinity estimate (log intensity, higher = more binding, comparable within an allelic series); in assay [24] it was 10.3 upbm affinity estimate (log intensity, higher = more binding, comparable within an allelic series).

For AATCACTG, the binding signal in assay [22] is 10.3 upbm affinity estimate (log intensity, higher = more binding, comparable within an allelic series); in assay [23], 11.3 upbm affinity estimate (log intensity, higher = more binding, comparable within an allelic series); in assay [25] it was 9.43 upbm affinity estimate (log intensity, higher = more binding, comparable within an allelic series); in assay [26] it was 9.21 upbm affinity estimate (log intensity, higher = more binding, comparable within an allelic series); in assay [27], 9.33 upbm affinity estimate (log intensity, higher = more binding, comparable within an allelic series).

Turning to CGCGGTGC, the binding signal was 9.77 upbm affinity estimate (log intensity, higher = more binding, comparable within an allelic series) in assay [1]; 8.05 upbm affinity estimate (log intensity, higher = more binding, comparable within an allelic series) in [28]; 8.13 upbm affinity estimate (log intensity, higher = more binding, comparable within an allelic series) in assay [29]; 9.77 upbm affinity estimate (log intensity, higher = more binding, comparable within an allelic series) in assay [3]; 9.6 upbm affinity estimate (log intensity, higher = more binding, comparable within an allelic series) in [30]; 9.76 upbm affinity estimate (log intensity, higher = more binding, comparable within an allelic series) in assay [4]. Further, the binding signal in assay [31] is 9.52 upbm affinity estimate (log intensity, higher = more binding, comparable within an allelic series); in [5] it was 9.74 upbm affinity estimate (log intensity, higher = more binding, comparable within an allelic series); in assay [32] it was 9.68 upbm affinity estimate (log intensity, higher = more binding, comparable within an allelic series).

With ACCGCCCG, the binding signal in assay [1] is 9.62 upbm affinity estimate (log intensity, higher = more binding, comparable within an allelic series); in assay [10], 9.22 upbm affinity estimate (log intensity, higher = more binding, comparable within an allelic series); in [11], 9.09 upbm affinity estimate (log intensity, higher = more binding, comparable within an allelic series); in assay [3], 9.79 upbm affinity estimate (log intensity, higher = more binding, comparable within an allelic series); in assay [13] it was 9.24 upbm affinity estimate (log intensity, higher = more binding, comparable within an allelic series); in assay [4], 9.6 upbm affinity estimate (log intensity, higher = more binding, comparable within an allelic series). Besides, the binding signal is 9.1 upbm affinity estimate (log intensity, higher = more binding, comparable within an allelic series) in assay [14]; 9.01 upbm affinity estimate (log intensity, higher = more binding, comparable within an allelic series) in assay [17]; 9.71 upbm affinity estimate (log intensity, higher = more binding, comparable within an allelic series) in assay [5]; 9.19 upbm affinity estimate (log intensity, higher = more binding, comparable within an allelic series) in assay [20].

For ATGACAGC, the binding signal in assay [22] is 10.2 upbm affinity estimate (log intensity, higher = more binding, comparable within an allelic series); in [23] it was 11.3 upbm affinity estimate (log intensity, higher = more binding, comparable within an allelic series); in assay [24] it was 10.5 upbm affinity estimate (log intensity, higher = more binding, comparable within an allelic series).

In the case of CTAATCTA, the binding signal was 10.3 upbm affinity estimate (log intensity, higher = more binding, comparable within an allelic series) in assay [22] and 12 upbm affinity estimate (log intensity, higher = more binding, comparable within an allelic series) in assay [23].

With ATATTGAG, the binding signal is 10.3 upbm affinity estimate (log intensity, higher = more binding, comparable within an allelic series) in assay [22] and 10.9 upbm affinity estimate (log intensity, higher = more binding, comparable within an allelic series) in assay [23].

In the case of AGCAGCCC, the binding signal in assay [1] is 9.76 upbm affinity estimate (log intensity, higher = more binding, comparable within an allelic series); in assay [2] it was 8.64 upbm affinity estimate (log intensity, higher = more binding, comparable within an allelic series); in [3], 9.83 upbm affinity estimate (log intensity, higher = more binding, comparable within an allelic series); in assay [12] it was 7.76 upbm affinity estimate (log intensity, higher = more binding, comparable within an allelic series); in [4] it was 9.78 upbm affinity estimate (log intensity, higher = more binding, comparable within an allelic series); in [16], 7.62 upbm affinity estimate (log intensity, higher = more binding, comparable within an allelic series). In addition, the binding signal was 7.67 upbm affinity estimate (log intensity, higher = more binding, comparable within an allelic series) in [18]; 9.61 upbm affinity estimate (log intensity, higher = more binding, comparable within an allelic series) in assay [5]; 7.75 upbm affinity estimate (log intensity, higher = more binding, comparable within an allelic series) in [19]; 8.34 upbm affinity estimate (log intensity, higher = more binding, comparable within an allelic series) in assay [6]; 7.72 upbm affinity estimate (log intensity, higher = more binding, comparable within an allelic series) in [21].
